According to PubChem BioAssay AID1619 (SRMLSC, 2009):
The whole screen tested about 220,000 compounds, of which about 830 (0.38%) were called active.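 How the source made its calls: active means compound inhibiting the enzyme by more than half at any dose during confirmatory dose-response retesting; inconclusive means strong single-dose inhibitors picked by rank but not retested; inactive means the rest.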 A selection follows. Results with a measured potency or affinity are listed apart.

target: Leucine aminopeptidase (Plasmodium falciparum (isolate 3D7)) (UniProt Q8IL11); experiment: P. falciparum M17LAP inhibitors, primary screen, biochemical, fluorogenic H-Leu-NHMec substrate, 1536-well (AID 1619); conditions: recombinant M17LAP, H-Leu-NHMec fluorogenic kinetic assay; at 30 µM; stronger effect = higher value;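 further: plate controls were full reaction with DMSO carrier for no effect and no enzyme background for full effect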
Sequence (Q8IL11 whole entry, looked up): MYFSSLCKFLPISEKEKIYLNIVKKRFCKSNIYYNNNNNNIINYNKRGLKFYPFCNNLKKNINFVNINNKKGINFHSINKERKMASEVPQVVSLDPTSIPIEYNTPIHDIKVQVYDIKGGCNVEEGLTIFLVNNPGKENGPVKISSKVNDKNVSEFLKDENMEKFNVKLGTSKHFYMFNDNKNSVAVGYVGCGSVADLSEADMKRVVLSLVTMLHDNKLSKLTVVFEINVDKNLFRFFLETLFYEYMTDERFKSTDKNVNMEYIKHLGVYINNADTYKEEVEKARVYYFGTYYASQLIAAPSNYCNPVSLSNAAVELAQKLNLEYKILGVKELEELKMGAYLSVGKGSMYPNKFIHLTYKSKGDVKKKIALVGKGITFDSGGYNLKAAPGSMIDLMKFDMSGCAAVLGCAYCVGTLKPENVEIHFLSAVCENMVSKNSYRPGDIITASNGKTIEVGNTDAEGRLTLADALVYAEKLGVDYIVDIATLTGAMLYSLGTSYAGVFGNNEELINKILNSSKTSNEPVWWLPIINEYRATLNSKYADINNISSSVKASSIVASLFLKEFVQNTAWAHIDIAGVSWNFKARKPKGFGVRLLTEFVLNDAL

inhibition, inactive:
Cc1ccc2cc(CN(CC3CCCO3)S(=O)(=O)c3cccc4nsnc34)c(=O)[nH]c2c1 (centres undefined) -1.29%
O=C(COC(=O)c1ccc[nH]c1=O)NCC1CCCO1 (centres undefined) -1.42%
Cc1ccc(S(=O)(=O)N2CCN(CC(=O)NC3CCCc4ccccc43)CC2)c(C)c1 (centres undefined) 5.05%
CC(NC(=O)C(C)N1C(=O)C2C3CC(C(Br)C3Br)C2C1=O)c1ccccc1 (centres undefined) 10.6%
C=CCOC(=O)C1=C(C)Nc2ncnn2C1c1cc(Br)ccc1F (centres undefined) -2.3%
Cc1ccc(CSc2nnc(SCC(=O)N/N=C/C=C/c3ccccc3[N+](=O)[O-])s2)cc1 5.78%
S=c1[nH]nc(-c2ccccn2)n1/N=C/c1ccco1 0.92%
CCOc1ccc(C(=O)CN2CCN(S(=O)(=O)c3ccc(Br)cc3)CC2)cc1 41.1%
CCOc1ccc(C(=O)CN2CCN(S(=O)(=O)c3ccc(F)cc3)CC2)cc1 26.6%
CC(C)[C@H](NS(=O)(=O)c1ccc2c(c1)OCCO2)C(=O)OCC(=O)Nc1ccccc1Cl 9.34%
Cc1ccc(C)c(NC(=O)c2ccccc2NS(=O)(=O)c2cc([N+](=O)[O-])ccc2C)c1 31.8%
CC(=O)Nc1ccc(NS(=O)(=O)c2cc([N+](=O)[O-])ccc2C)cc1 1.99%
CCN(CC)CCN(C(=O)c1ccc2c(c1)CCCC2)c1nc2ccc(F)cc2s1 -4.78%
c1ccc(CCNc2nc(-c3ccncc3)nc3ccccc23)cc1 11.8%
CC(C)OC(=O)c1c(-c2ccc(C(C)C)cc2)csc1NC(=O)C1CCCO1 (centres undefined) 16.2%
COC(=O)c1c(-c2cccc(C)c2)csc1NC(=O)C1CCCO1 (centres undefined) -0.44%
CCOC(=O)c1c(-c2ccc(OC)c(OC)c2)csc1NC(=O)C1CCCO1 (centres undefined) -3.98%
COC(=O)c1sccc1NC(=O)C1CC=CCC1C(=O)O (centres undefined) 36.4%
COC(=O)c1c(-c2ccccc2)csc1NC(=O)c1ccco1 4.09%
CCOC(=O)c1c(-c2ccccc2)csc1NC(=O)C1CCCO1 (centres undefined) 17.1%
CCc1ccc(-c2csc(NC(=O)C3CCCO3)c2C(=O)OC(C)C)cc1 (centres undefined) 57.8%
Cc1ccsc1C(=O)NNC(=O)C1CC=CCC1C(=O)O (centres undefined) 28%
COc1ccc(NC(=O)C2=C(C)NC(=O)NC2c2cccs2)c(OC)c1 (centres undefined) 2.25%
COc1ccc(OCC(=O)OC2CCCN(C)C2)cc1 (centres undefined) 3.48%
Cc1c(-c2ccc(Cl)cc2)oc(=O)c2c(N)n(-c3ccccc3)nc12 -7.58%
CCN(c1ccccc1)S(=O)(=O)c1cc(C(=O)OC(C)C(=O)Nc2ccc3c(c2)OCCO3)ccc1C (centres undefined) -0.98%
Cn1c(SCC(=O)NCCN2C(=O)CSC2=O)nnc1-c1ccccc1 -14.5%
Cc1cc(C)c(-c2c(O)c3cnn(-c4ccccc4)c3[nH]c2=O)c(C)c1 13.5%
Cc1ccc(CC(=O)N2CCOCC2)cc1 0.85%
Cc1ccc2ccccc2[n+]1CCCS(=O)(=O)[O-] 7.83%
CCOC(=O)c1c(-c2cccc([N+](=O)[O-])c2)csc1NC(=O)C1CCCCC1 -7.16%
CCOC(=O)c1c(-c2ccc(F)cc2)csc1NC(=O)C1CC=CCC1C(=O)O (centres undefined) 3.77%
COC(=O)c1c(-c2ccccc2)csc1NC(=O)C1CC=CCC1C(=O)O (centres undefined) 6.75%
CCOC(=O)c1c(-c2ccc(C)cc2)csc1NC(=O)C1CCCO1 (centres undefined) -4.23%
COC(=O)c1c(-c2ccc(C)cc2)csc1NC(=S)NC(=O)c1ccc(F)cc1 -17.5%
CCOC(=O)c1c(-c2cccc([N+](=O)[O-])c2)csc1NC(=O)C1CC1 -5.68%
Cc1nn(-c2ccccc2)c(N)c1C(O)(CSc1nccn1C)C(F)(F)F (centres undefined) -3.48%
CCC(CC)c1nnc(NC(=O)C2=NNC(=O)CC2)s1 -4.73%
COc1ccc(-c2cc(=O)n(-c3ccc([N+](=O)[O-])cc3)[nH]2)cc1 2.52%
Nn1cnc2sc3c(c2c1=O)CCC3 0.94%
CCC(=O)Nc1ccc2c(c1)C(=O)c1ccccc1C2=O -6.31%
COC(=O)N1[C@H](C)C=C[C@]1(Cc1ccccc1)C(=O)O 2.77%
COc1ccc(N2C(=O)/C(=C/c3ccc([N+](=O)[O-])cc3)C=C2c2ccccc2)cc1 -15.3%
CCOC(=O)c1ccc(Cl)c(NC(=O)c2ccc(-c3ccccc3)cc2)c1 -7.72%
COc1ccccc1Nc1nc(-c2c(C)nc3ncccn23)cs1 11.3%
COc1ccc(C2C(C#N)=C(N)OC3=C2C(=O)CC(C)(C)C3)cc1 (centres undefined) 7%
CN=c1scc(C)n1/N=C/c1ccc(O)c(O)c1O 59%
CCN=c1scc(C)n1/N=C/c1ccsc1 12.2%
CCCCN(CC)CCCNC(=O)c1cc2c(=O)n(C)c3ccccc3c2n1C -2.09%
COc1ccc(C(=O)CCC(=O)O)cc1 2.45%
O=C(O)CCN1C(=O)/C(=C\c2ccncc2)SC1=S 12.4%
C/C(=C1/SC(=S)N(CCC(=O)O)C1=O)c1ccc(O)cc1 52.2%
COc1ccc(/C=C2/SC(=S)N(CCC(=O)O)C2=O)cc1 38.8%
C=CCNC(=O)CCCc1ccccc1 11.4%
CC1CCCCN1C(=O)Cn1cnc2c1c(=O)n(C)c(=O)n2C (centres undefined) 0.19%
Cc1cc(-c2ccccc2)nc(Oc2cccc(C(F)(F)F)c2)c1S(C)(=O)=O -2.06%
COc1cccc(-n2nc3c(=S)[nH]nc(C)c3c2C)c1 -3.52%
O=C(O)COCC(=O)Nc1cc(C(F)(F)F)cc(C(F)(F)F)c1 -0.47%
COc1ccccc1NS(=O)(=O)c1ccc(NC(=O)c2ccncc2)cc1 -5.68%
Cc1ccccc1-c1cc(=O)c2c(O)cccc2o1 -7.05%
COc1ccc(-c2cc(=O)c3c(O)c(OC)c(O)cc3o2)cc1 -3.88%
COc1ccc(C2=NOC(C(=O)Nc3cc(C)on3)C2)cc1 (centres undefined) -16.7%
COC(=O)c1ccc(N2C(=O)CC(SCC(=O)Nc3ccc(OC)cc3)C2=O)cc1 (centres undefined) -6.08%
COc1ccccc1NC(=O)CSC1CC(=O)N(c2ccc3c(c2)OCO3)C1=O (centres undefined) 2.14%
COC(=O)[C@@]1(Cc2ccccc2)[C@H]2c3cc(C(=O)N4CCCC4)n(CCSCCO)c3C[C@H]2CN1C(=O)c1ccccc1 2.66%
CN(CCC#N)S(=O)(=O)c1ccc2[nH]cc(C(=O)NCCc3ccccc3)c(=O)c2c1 -16%
Cc1cc(Cl)ccc1C(=O)C1CCCN(C(=O)CCn2cnnn2)C1 (centres undefined) 5.92%
CCOc1ccccc1C1C(C#N)=C(N)Oc2n[nH]c(CC)c21 (centres undefined) 29.4%
CCCc1[nH]nc2c1C(c1ccccc1OCC)C(C#N)=C(N)O2 (centres undefined) 8.34%
CCOC(=O)N1CCC(N2C(=O)c3ccccc3C2Nc2ccc3c(c2)OCCO3)CC1 (centres undefined) -7.29%
CCn1c(-c2cc(-c3ccc(C)cc3)nc3ccccc23)n[nH]c1=S -3.9%
CCCCS(=O)(=O)N1CN(S(=O)(=O)CCCC)C2NC(=O)NC21 (centres undefined) 0.79%
CCCc1cc(=O)oc2c(C)c(OCc3nn[nH]n3)ccc12 -5.76%
CCCCc1cc(=O)oc2c(C)c(OCc3nn[nH]n3)ccc12 6.82%
O=C(NC1CCCCC1)c1ccccc1NC(=S)NC(=O)C1CC1 5.81%
S=C(Nc1ccccc1)Nc1ccccc1-n1cccc1 -5.63%
Cn1cnnc1SCC(=O)Nc1sc2c(c1C#N)CCCCC2 11.7%
Cn1cnnc1SCC(=O)Nc1sccc1C#N -7.3%
Cc1nnc(SCC(=O)Nc2sc3c(c2C#N)CCCC3)[nH]c1=O 52.5%
N#Cc1c(NC(=O)CSc2nc(N)cc(=O)[nH]2)sc2c1CCCCCC2 4.49%
Cc1ccnc(SCC(=O)Nc2sc3c(c2C#N)CCCC3)n1 2.01%
Cc1csc(SCC(=O)Nc2sccc2C#N)n1 0.5%
N#Cc1c(NC(=O)CSc2ncn(-c3ccccc3)n2)sc2c1CCCC2 9.47%
N#Cc1c(NC(=O)CSC2=NCCS2)sc2c1CCCC2 19.2%
O=C1CC(C(=O)NCc2ccccc2)C2(CCCC2)O1 (centres undefined) -0.86%
COc1ccc(C2C(C(=O)N3CCCCC3)c3ccccc3C(=O)N2C)cc1 (centres undefined) -0.86%
CCOC(=O)c1sc(NC(=O)CSc2nc(C)cc(C)c2C#N)c(C#N)c1C -17.4%
CCOC(=O)c1sc(NC(=O)CSc2nc(C)cc(C)n2)c(C#N)c1C -1.79%
Cc1ccc(OCC(=O)OC2CCS(=O)(=O)C2)cc1 (centres undefined) 1.23%
CN1C(=O)c2ccc(N3CCCC3)cc2C1=O 22.5%
CN(C)c1ccc2c(=O)[nH][nH]c(=O)c2c1 5.67%
O=C(Nc1ccc(Br)cc1Cl)NC1CC1 -4.66%
CC(CCc1ccccc1)NC(=O)c1cccs1 (centres undefined) -2.09%
Cc1ccc2c(CC(=O)N3CCN(S(=O)(=O)c4ccc5c(c4)OCCO5)CC3)coc2c1 -3.86%
